In PubChem BioAssay (NCATS):
Results filed as inconclusive are left out. Active and inactive are the calls of the source. Unless noted, the call rests on the fitted dose curve; in most records, active means well fitted curve in the direction sought with a large enough effect; inconclusive means small, poorly fitted or top-dose-only effect, or another doubt; inactive means no such curve, though single readings can be large; an effect the other way counts as inactive or inconclusive.

Columns and labels:
[1] = AP1 Signaling Pathway (AID 357; active means well fitted curve in either direction with a large enough effect, not every such curve was filed as active;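 further: ME-180 reporter cells stimulated with EGF at its EC50 level; on the % scale 0 is the no-effect control and ±100 the full control effect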); conditions: ME-180 AP-1-bla reporter, EGF-induced, beta-lactamase ratio, 5 h; at 7.69 µM (top of the series) unless noted
Outline: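 A ratiometric CCF4 readout (405 nm excitation; 460 and 530 nm emission) quantified AP-1-driven beta-lactamase in ME-180 cells after 5 h with compound and EC50 EGF; AC50 values were derived for activators and inhibitors.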

[2] = NFAT Signaling Pathway (AID 444; active means well fitted curve in either direction with a large enough effect, not every such curve was filed as active;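 further: carbachol stimulus at about its EC50 of 1 µM final; on the % scale 0 is the no-effect control and ±100 the full control effect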); conditions: Jurkat NFAT-bla M1, carbachol, beta-lactamase ratio, 5 h; at 7.69 µM (top of the series) unless noted
Outline: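 Jurkat cells carrying an NFAT-driven β-lactamase reporter and co-transfected muscarinic M1 receptor were treated with compound plus carbachol (1 uM final, an EC50 level) for 5 h at 37 °C. CCF4 loading followed for 1 h at RT; 460/530 nm ratio gave %activity.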

[3] = Stat Signaling Pathway (AID 446; active means well fitted curve in either direction with a large enough effect, not every such curve was filed as active;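 further: ME-180 cervical cancer cells given 40 pM IL-6 alongside compound; SIE-controlled beta-lactamase reporter measured as 460/530 nm FRET emission ratio; on the % scale 0 is the no-effect control and ±100 the full control effect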); conditions: ME-180 SIE beta-lactamase reporter, IL-6 stimulated, 5 h; at 7.69 µM (top of the series) unless noted
Outline: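 ME-180 SIE-bla cells; overnight plating; cpd + IL-6 40 pM, 5 h, 37 C; LiveBLAzer 2.5 h RT; 460/530 nm emission ratio. Normalized to 300 pM IL-6 and 125 nM JAK inhibitor controls.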

[4] = target: Glucocorticoid receptor (Homo sapiens) (UniProt P04150); assay: GR-GFP Redistribution (AID 450;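 active means compounds whose dose series gives a full or clear partial fitted curve of increased nuclear translocation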; further: potency means the concentration at half of the fitted maximal effect); conditions: U2OS GR-GFP nuclear translocation, laser cytometry, 2 h
Chain of Glucocorticoid receptor (Homo sapiens) (P04150 whole entry, looked up, the tested form may be a part): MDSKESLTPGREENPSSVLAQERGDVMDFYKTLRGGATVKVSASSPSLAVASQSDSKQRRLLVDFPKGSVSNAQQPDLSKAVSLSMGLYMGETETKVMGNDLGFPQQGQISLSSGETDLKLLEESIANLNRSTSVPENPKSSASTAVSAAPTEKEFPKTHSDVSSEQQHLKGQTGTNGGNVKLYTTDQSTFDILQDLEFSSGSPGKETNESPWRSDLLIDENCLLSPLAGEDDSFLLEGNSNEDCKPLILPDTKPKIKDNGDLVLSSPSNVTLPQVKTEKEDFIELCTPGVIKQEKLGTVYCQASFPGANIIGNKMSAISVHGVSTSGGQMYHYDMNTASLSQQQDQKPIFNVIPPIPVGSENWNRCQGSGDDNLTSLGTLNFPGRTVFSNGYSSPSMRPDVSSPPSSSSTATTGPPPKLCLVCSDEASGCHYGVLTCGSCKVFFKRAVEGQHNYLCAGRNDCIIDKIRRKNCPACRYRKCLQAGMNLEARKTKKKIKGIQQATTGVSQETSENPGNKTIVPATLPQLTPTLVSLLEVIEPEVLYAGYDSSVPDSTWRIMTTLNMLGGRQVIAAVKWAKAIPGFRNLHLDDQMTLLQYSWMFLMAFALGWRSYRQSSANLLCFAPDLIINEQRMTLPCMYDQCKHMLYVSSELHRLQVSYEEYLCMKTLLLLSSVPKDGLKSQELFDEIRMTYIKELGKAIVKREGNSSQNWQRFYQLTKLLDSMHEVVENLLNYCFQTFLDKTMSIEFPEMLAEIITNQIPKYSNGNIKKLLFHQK

[5] = target: Glucocorticoid receptor (Homo sapiens) (UniProt P04150); assay: GR-EFC Redistribution (AID 451; calls by dose curve; further: potency means the concentration at half of the fitted maximal effect); conditions: CHO-K1 GR-EFC translocation, beta-gal luminescence, 2 h
Outline: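 CHO-K1 cells stably expressing nuclear-localized β-gal enzyme acceptor and GR fused C-terminally to the enzyme donor fragment; ligand-driven nuclear translocation restores β-gal by complementation. Compounds titrated up to 46 uM final, 2 h at 37 °C; luminescence read.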

[6] = target: Mitogen-activated protein kinase 10 (Mus musculus) (UniProt Q61831); assay: JNK3 AlphaScreen Assay (AID 530; active means well fitted curve in either direction with a large enough effect, not every such curve was filed as active;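 further: kinase came from lysate of stimulated human HepG2 cells; signal reports phosphorylation of biotinylated GST-cJun 1-79 at Ser73 with 10 µM ATP; on the % scale 0 is the no-effect control and ±100 the full control effect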)
Outline: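 Inhibitors reduce antibody binding to phosphorylated biotin-cJun, lowering AlphaScreen luminescence. Lysates from HepG2 cells pre-activated by IL-1beta plus TNF-alpha supplied JNK3; compounds were titrated.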

[7] = qHTS Assay for Lipid Storage Modulators (AID 1519; calls by dose curve); conditions: Drosophila S3 cells, BODIPY lipid droplet/cell ratio, laser cytometry, cells loaded with oleic acid; for activity change, negative = inhibition: at 57.5 µM (top of the series)
Outline: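 Cells seeded at 5,000 per well were treated with compounds over a concentration series and loaded with oleic acid (400 uM, as added). Lipid droplet fluorescence (488 nm excitation, 500-530 nm channel) was read by laser-scanning cytometry and normalized to 20 uM Triacsin C.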

[8] = target: Dual specificity protein kinase CLK4 (Homo sapiens) (UniProt Q9HAZ1); assay: qHTS Assay for Inhibitors of CDC-like Kinase 4 (Kinase-Glo Assay) (AID 1770); further: nearly all actives have a fitted effect of over 65% in size; further: potency means the concentration at half of the fitted maximal effect
Chain of Dual specificity protein kinase CLK4 (Homo sapiens) (Q9HAZ1 whole entry, looked up): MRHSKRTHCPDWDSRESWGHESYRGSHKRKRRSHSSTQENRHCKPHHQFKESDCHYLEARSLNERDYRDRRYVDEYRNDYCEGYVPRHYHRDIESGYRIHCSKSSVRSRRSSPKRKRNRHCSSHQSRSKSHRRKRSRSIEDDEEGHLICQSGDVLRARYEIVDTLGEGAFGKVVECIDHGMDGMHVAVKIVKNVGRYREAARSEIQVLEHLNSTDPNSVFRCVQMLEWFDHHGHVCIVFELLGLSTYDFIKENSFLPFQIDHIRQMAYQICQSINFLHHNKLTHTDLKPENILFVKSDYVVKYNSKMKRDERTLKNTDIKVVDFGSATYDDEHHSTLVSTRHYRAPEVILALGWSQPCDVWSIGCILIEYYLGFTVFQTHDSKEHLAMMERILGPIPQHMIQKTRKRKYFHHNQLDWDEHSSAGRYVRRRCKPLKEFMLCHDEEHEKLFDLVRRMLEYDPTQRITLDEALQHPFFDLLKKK
Outline: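 Recombinant human Clk4 (25 nM) phosphorylated RS repeat peptide (100 uM) with 1 uM ATP in Tris pH 7.5/MgCl2/EGTA/DTT/Triton buffer for 4.5 h at room temperature. Residual ATP was quantified by Kinase-Glo luciferase luminescence.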

[9] = target: Ubiquitin carboxyl-terminal hydrolase 1 (Homo sapiens) (UniProt O94782); assay: Inhibitors of USP1/UAF1: Pilot qHTS (AID 504865);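 further: rhodamine fluorescence freed from ubiquitin-rhodamine substrate followed over time; top concentration of the series differs between compounds; on the % scale 0 is the no-effect control and ±100 the full control effect; nearly all actives have a fitted effect of over 35% in size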
Chain of Ubiquitin carboxyl-terminal hydrolase 1 (Homo sapiens) (O94782 whole entry, looked up): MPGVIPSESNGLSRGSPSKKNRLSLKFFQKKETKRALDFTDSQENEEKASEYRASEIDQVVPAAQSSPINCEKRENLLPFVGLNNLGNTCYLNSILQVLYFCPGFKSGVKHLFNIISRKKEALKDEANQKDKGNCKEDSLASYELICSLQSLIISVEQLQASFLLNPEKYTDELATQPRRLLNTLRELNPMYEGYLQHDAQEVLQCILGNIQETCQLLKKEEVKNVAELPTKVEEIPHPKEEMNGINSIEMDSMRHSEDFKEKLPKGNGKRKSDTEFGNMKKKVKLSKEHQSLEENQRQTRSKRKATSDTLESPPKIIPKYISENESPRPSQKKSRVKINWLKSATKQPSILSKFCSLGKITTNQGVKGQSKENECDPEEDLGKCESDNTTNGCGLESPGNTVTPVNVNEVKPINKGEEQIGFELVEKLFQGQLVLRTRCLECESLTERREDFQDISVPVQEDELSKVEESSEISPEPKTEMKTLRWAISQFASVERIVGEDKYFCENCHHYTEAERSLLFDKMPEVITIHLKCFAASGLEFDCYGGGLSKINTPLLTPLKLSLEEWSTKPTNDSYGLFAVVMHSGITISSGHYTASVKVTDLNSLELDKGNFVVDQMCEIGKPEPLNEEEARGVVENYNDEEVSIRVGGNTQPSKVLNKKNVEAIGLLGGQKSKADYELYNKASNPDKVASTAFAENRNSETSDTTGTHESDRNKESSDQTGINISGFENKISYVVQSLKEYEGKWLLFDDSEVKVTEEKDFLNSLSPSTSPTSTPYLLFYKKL
Outline: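 USP1/UAF1 complex (1nM) preincubated with compound 15 min at room temperature, then Ub-Rho substrate (150nM final) added. Fluorescence read kinetically at 480/540 nm, 6 reads every 60 seconds. Buffer: 50mM HEPES pH 7.8, 0.5mM EDTA, 0.1 mg/ml BSA, 1mM TCEP, 0.01% Tween-20.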

[10] = Primary qHTS for small molecule stabilizers of the endoplasmic reticulum resident proteome: Secreted ER Calcium Modulated Protein (SERCaMP) assay (AID 1508630); further: on the % scale 0 is the no-effect control and ±100 the full control effect
Outline: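 GLuc-SERCaMP-expressing SH-SY5Y cells, pretreated 16 h with compound, are challenged with thapsigargin to empty ER calcium stores; after 4 h, coelenterazine is added directly to the medium and luminescence is imaged.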

[11] = target: Lysosomal acid glucosylceramidase (Homo sapiens) (UniProt P04062); assay: Glucocerebrosidase-p2 (AID 348; in the data active means potency below about 10 µM; further: potency means the concentration at half of the fitted maximal effect); conditions: purified GBA, blue fluorogenic substrate, 40 min
Chain of Lysosomal acid glucosylceramidase (Homo sapiens) (P04062 whole entry, looked up): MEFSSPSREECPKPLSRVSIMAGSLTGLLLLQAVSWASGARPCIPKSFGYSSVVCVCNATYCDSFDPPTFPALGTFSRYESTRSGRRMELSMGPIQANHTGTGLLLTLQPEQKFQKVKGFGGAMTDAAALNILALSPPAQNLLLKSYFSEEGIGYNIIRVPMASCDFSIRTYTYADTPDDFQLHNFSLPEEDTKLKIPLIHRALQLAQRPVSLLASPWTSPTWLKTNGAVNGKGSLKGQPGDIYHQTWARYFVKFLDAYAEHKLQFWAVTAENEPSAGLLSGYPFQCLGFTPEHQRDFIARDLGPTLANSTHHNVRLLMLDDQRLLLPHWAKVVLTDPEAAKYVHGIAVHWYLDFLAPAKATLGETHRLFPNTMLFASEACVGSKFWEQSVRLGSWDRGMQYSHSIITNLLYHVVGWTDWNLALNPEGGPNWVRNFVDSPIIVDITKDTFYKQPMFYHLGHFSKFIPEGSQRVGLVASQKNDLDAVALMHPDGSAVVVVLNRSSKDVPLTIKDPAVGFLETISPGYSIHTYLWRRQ
Outline: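 Compounds titrated from 0.6 nM upwards against 0.2 nM enzyme in pH 5.9 citric acid/KH2PO4, taurocholate, tween-20; blue fluorogenic substrate 80 uM, 40 min room temperature, stopped and read Ex 365/Em 440 for AC50.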

[12] = target: Cytochrome P450 1A2 (Homo sapiens) (UniProt P05177); assay: p450-cyp1a2 (AID 410; calls by dose curve; further: potency means the concentration at half of the fitted maximal effect)
Chain of Cytochrome P450 1A2 (Homo sapiens) (P05177 whole entry, looked up): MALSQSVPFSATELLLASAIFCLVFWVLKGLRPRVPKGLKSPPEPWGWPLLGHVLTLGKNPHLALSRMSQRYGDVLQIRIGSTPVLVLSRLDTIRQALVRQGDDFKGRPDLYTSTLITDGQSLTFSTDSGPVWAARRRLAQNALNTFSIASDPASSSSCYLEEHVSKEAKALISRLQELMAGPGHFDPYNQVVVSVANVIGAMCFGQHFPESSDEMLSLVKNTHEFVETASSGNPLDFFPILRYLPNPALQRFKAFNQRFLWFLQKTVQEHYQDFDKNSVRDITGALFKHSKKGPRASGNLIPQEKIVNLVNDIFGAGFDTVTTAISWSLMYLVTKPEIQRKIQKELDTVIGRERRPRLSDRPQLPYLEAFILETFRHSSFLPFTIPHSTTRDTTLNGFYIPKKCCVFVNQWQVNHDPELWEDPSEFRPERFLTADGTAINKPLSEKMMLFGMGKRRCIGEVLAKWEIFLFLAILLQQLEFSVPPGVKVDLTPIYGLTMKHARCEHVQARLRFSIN
Outline: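 Luminescent readout of luciferin formed from Luciferin-ME by human CYP1A2; data normalized against complete inhibition by 57 uM furafylline. Enzyme 20nM, substrate 100uM at Km, 100mM KPO4 buffer, 60 min reaction at room temperature.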

[13] = target: 3',5'-cyclic-AMP phosphodiesterase 4B (Homo sapiens) (UniProt Q07343); assay: qHTS Assay for Inhibitors of PDE-IV (AID 607; active means well fitted activation curve with a large enough effect in the main read-out, with a control signal flat, not every such curve was filed as active; further: % of control where 0% means no effect)
Chain of 3',5'-cyclic-AMP phosphodiesterase 4B (Homo sapiens) (Q07343 whole entry, looked up): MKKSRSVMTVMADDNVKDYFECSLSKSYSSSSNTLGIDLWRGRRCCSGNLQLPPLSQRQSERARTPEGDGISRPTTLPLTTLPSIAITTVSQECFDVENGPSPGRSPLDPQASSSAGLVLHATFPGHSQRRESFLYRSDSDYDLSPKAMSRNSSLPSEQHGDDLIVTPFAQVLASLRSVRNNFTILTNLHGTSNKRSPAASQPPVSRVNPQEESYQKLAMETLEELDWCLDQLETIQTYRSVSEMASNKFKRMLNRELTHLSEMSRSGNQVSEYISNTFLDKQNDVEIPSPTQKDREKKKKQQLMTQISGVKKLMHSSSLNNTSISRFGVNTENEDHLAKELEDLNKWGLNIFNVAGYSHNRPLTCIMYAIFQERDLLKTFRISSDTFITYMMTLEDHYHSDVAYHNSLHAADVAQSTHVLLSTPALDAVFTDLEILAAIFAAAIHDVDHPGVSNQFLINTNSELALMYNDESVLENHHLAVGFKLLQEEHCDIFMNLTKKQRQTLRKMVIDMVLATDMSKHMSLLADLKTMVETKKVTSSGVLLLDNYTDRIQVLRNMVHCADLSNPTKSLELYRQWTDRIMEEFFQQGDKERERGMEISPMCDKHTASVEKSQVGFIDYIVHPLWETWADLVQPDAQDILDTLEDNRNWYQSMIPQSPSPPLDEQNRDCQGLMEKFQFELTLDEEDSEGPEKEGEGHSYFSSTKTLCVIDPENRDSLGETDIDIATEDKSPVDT
Outline: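 ACTOne HEK293 cells carry a modified cAMP-gated CNG channel and express endogenous PDE4; plated 1000 cells/well, compounds up to 22.9 uM final. Membrane-potential dye fluorescence (ex 535/em 590) was read; parental cells received 10 uM forskolin + 100 uM RO 20-1724.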

[14] = target: Dual specificity protein kinase CLK4 (Homo sapiens) (UniProt Q9HAZ1); assay: qHTS Assay for Inhibitors of CDC-like Kinase 4 (ADP-Glo Assay) (AID 1771); further: potency means the concentration at half of the fitted maximal effect; nearly all actives have a fitted effect of over 70% in size
Outline: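 Luminescence from ADP-Glo reports ADP produced by 25 nM Clk4 acting on 100 uM RS repeat peptide with 1 uM ATP over 1 hr at room temperature; residual ATP is depleted before ADP is converted to ATP for detection.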

[15] = target: Cytochrome P450 3A4 (Homo sapiens) (UniProt P08684); assay: qHTS Assay for Activators of Cytochrome P450 3A4 (AID 885); further: nearly all actives have a fitted effect of over 65% in size
Chain of Cytochrome P450 3A4 (Homo sapiens) (P08684 whole entry, looked up): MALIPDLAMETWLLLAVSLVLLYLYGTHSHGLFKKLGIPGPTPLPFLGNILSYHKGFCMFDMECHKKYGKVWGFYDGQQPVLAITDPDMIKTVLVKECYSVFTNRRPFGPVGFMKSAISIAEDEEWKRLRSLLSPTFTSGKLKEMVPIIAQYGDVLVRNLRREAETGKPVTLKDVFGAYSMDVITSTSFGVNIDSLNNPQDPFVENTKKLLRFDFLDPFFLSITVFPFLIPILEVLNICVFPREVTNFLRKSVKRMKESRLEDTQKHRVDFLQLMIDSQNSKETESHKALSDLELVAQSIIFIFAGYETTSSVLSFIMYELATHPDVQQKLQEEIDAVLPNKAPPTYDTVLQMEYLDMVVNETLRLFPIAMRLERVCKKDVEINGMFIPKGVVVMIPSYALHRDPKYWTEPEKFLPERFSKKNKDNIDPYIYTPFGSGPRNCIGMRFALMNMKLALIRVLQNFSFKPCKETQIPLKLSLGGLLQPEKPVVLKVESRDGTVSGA
Outline: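 20nM CYP3A4 + 25uM Luciferin-PPXE (=KM), 200mM KPO4; cpd 10 min RT; NADPH regen, 60 min RT; stop w/ detection buffer, 20 min; luminescence. Normalized to 57 uM ketoconazole.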

[16] = qHTS Assay for Identification of Small Molecule Agonists for Hypoxia Response Element Signaling Pathway (AID 914; active means well fitted activation curve with a large enough effect in the signal ratio, with a control signal flat, not every such curve was filed as active; the % refers to the signal ratio; further: potency means the concentration at half of the fitted maximal effect); conditions: ME-180 (cervical carcinoma) HRE-bla reporter, beta-lactamase ratio, CoCl2, 17 h; activation: stronger effect = higher value
Outline: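 HRE-bla ME-180 assay for agonist-like enhancement of an EC50 CoCl2 stimulus: 17 h at 37 degrees Celsius, CCF4 for 2.5 h, ratiometric 460/530 nm signal converted to %Activity and fitted to AC50.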

[17] = target: Dual specificity protein kinase CLK4 (Homo sapiens) (UniProt Q9HAZ1); assay: qHTS Assay for Inhibitors of CDC-like Kinase 4 (ADP-FP Assay) (AID 1795); further: on the % scale 0 is the no-effect control and ±100 the full control effect; nearly all actives have a fitted effect of over 60% in size
Outline: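 Recombinant human Clk4 (6.25 nM) phosphorylated RS repeat peptide (100 uM) with 1 uM ATP in Tris pH 7.5/MgCl2/EGTA/DTT/Triton buffer for one hour. ADP was quantified by Transcreener competitive fluorescence polarization against an ADP calibration curve.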

[18] = measured here: cell count channel max response
[19] = measured here: lipid channel max response

Compound | activity change, negative = inhibition [1] | activity change, negative = inhibition [2] | activity, negative = inhibition [3] | Potency [4] | Potency [5] | outcome [6] | activity change, negative = inhibition [7] | max response [7, 18] | max response [7, 19] | Potency [8] | Potency [9] | Potency [10] | Potency [11] | Potency [12] | Potency [13] | Potency [14] | Potency [15] | Potency [16] | Potency [17]
COCCNc1ncnc2ccc(-c3ccccc3C)cc12 | -10.5% (inactive) | 10.4% (inactive) | -16.2% (inactive) | > 46 µM (inactive) | > 46 µM (inactive) | inactive | -6.26% (inactive) | -10.5% | -19.3% | 14.1 µM (active) | inactive | inactive |  |  |  |  |  |  | 
COCCNc1cc(-c2ccccc2C)ncn1 | 5.04% (inactive) | 5.56% (inactive) | 13.1% (inactive) | > 46 µM (inactive) | > 46 µM (inactive) | inactive | 6.88% (inactive) | 3.79% | 8.94% | 12.6 µM (active) |  | inactive | > 11.4 µM (inactive) | 15.8 µM (active) | inactive |  |  |  | 
Cc1nc2cnc(Nc3ccccc3)nc2n(C2CC2)c1=O | -25.6% (inactive) | 1.3% (inactive) | -10.8% (inactive) | > 9.22 µM (inactive) |  | inactive | -15.4% (inactive) | -13.6% | -28.8% |  | inactive | inactive | > 11.4 µM (inactive) | 1 µM (active) | inactive | 6.31 µM (active) |  |  | 
CCNc1ncc2nc(-c3cccs3)c(=O)n(C)c2n1 |  |  |  | > 9.22 µM (inactive) | > 46 µM (inactive) | inactive | -12.5% (inactive) | 3.66% | -11.1% | inactive | inactive | inactive |  | 1.58 µM (active) | inactive |  | inactive | 3.16 µM (active) | inactive
CN(C)c1ccc(-c2ccc3ncnc(-n4ccnc4)c3c2)cc1 |  |  | -10% (inactive) |  | > 46 µM (inactive) | inactive | 7.19% (inactive) | 4.81% | 9.84% | 3.16 µM (active) | inactive | inactive | > 11.4 µM (inactive) | 0.316 µM (active) | inactive |  | inactive |  | 
O=c1c(-c2cccs2)nc2cnc(N3CCOCC3)nc2n1-c1ccccc1 | 25.6% (inactive) | 2.23% (inactive) |  | > 9.22 µM (inactive) | > 46 µM (inactive) |  | -15.1% (inactive) | 13.7% | -6.13% | inactive |  | inactive | > 11.4 µM (inactive) | 5.01 µM (active) |  |  | inactive |  | 
COCCNc1ncncc1-c1ccccc1OC | 0.174% (inactive) | 6.41% (inactive) | 16.6% (inactive) | > 46 µM (inactive) | > 46 µM (inactive) | inactive | 4.36% (inactive) | 20.6% | 16.6% | inactive | inactive | inactive | > 11.4 µM (inactive) |  | inactive |  |  |  | inactive
